# Sm TGR block – blocks Schistosoma mansoni thioredoxin glutathione reductase; Q962Y6; purified TGR, DTNB reduction, TNB absorbance 405 nm; Potency, µM (titrated, usually from 114 µM), for the others: at the highest dose activity change, negative = inhibition, most hits filed as inhibitors; hit rate 3% among 360,000; AID 485364; note: potency is the fitted concentration of half-maximal effect; nearly all actives have a fitted effect of over 60% in size
#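 TGR 20 nM + NADPH 100 uM (dispensed conc.), cpd preinc 15 min RT; start with NADPH (500 uM addition) then DTNB (15 mM addition). Kinetic TNB absorbance, 405 nm filter. Four-parameter Hill fit across titration.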
# VACV Venus inh – vaccinia inhibition (Venus reporter); Potency, µM (titrated, usually from 36.5 µM), for the others: at the top dose activity change, negative = inhibition, actives largely listed as inhibitors; Vaccinia virus Venus reporter expression, fluorescence; hit rate 0.46% among 330,000; calls by dose curve; tested in A549 cells; note: potency is the fitted concentration of half-maximal effect; nearly all actives have a fitted effect of over 30% in size
# Vaccinia mCherry – vaccinia inhibition (mCherry reporter) | Vaccinia virus mCherry reporter infection, fluorescence | Potency, µM (titrated, usually from 36.5 µM), without a hit: at the top dose activity change, negative = inhibition, hits mostly inhibitors | hit rate 0.63% among 310,000; calls by dose curve; tested in A549 cells; note: potency is the fitted concentration of half-maximal effect; nearly all actives have a fitted effect of over 35% in size
# FMDV inh – blocks foot and mouth disease virus; FMDV antiviral cell-based qHTS; Potency, µM (series often up to 57.9 µM), inactives show at the highest dose activity change, negative = inhibition, most hits filed as inhibitors; hit rate 1.2% among 410,000; AID 1159524; calls by dose curve; tested in HEK293T cells; note: read-out not given here; potency is the fitted concentration of half-maximal effect; nearly all actives have a fitted effect of over 45% in size
# HCV inhibitor – inhibitors of hepatitis C virus infection. Potency, µM (top dose mostly 41.8 µM), for inactives: at the highest dose activity change, negative = inhibition, usual class: inhibitors. Huh7.5.1 HCVcc-Cre infection, luciferase reporter, 44 h. hit rate 3.4% among 340,000. AID 651820; note: potency is the fitted concentration of half-maximal effect
#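 Compounds are dispensed onto cells plated 4 h earlier at 1,000 per well, with HCVcc-Cre virus (about 0.5 moi) added next. Following 44 h of culture, luminescent signal is measured for 15 sec after 15 min with substrate at room temperature.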
# HCMV antiviral – blocks human cytomegalovirus replication | activity change, negative = inhibition, % at 57.5 µM | hit rate 4.5% among 410,000 | HFF cells, HCMV-luciferase reporter, 72 h; stronger effect = lower value; in the data active = activity change below about -60%; inconclusive = no clear call, values can overlap the other calls; inactive = above about -39%
#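 Screen run at 2 compound doses on HFFs infected with reporter HCMV, MOI 1 PFU/cell. Luciferase activity from cell lysates at 72 h post infection gave inhibition relative to buffer-only and Salinomycin wells.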
# The depositor's hits bear a star; i = inactive; ? = inconclusive; / = no result given; [ ] = dose if it differs, or a comment. Shown are actives, neighbours in structure and some others; about 9.3% of the full set was active somewhere. Unless noted, calls come from the whole dose curve; as a rule, active = well fitted curve in the direction sought with a large enough effect; inconclusive = small, poorly fitted or top-dose-only effect, or another doubt; inactive = no such curve, though single readings can be large; an effect the other way counts as inactive or inconclusive. % is set by controls: 0 for no effect and ±100 for the full control effect.
SMILES,Sm TGR block,VACV Venus inh,Vaccinia mCherry,FMDV inh,HCV inhibitor,HCMV antiviral
COc1ccc(CCNC(=O)c2nnn(-c3ccccc3OC)c2N)cc1OC,4.3%,-14.6%,-16.4%,-19.1%,-16.6%,29.0
CN(C)CCCNc1cc(O)c2ncccc2c1,-22.5%,/,/,?,/,-77.6*
CC(C)C(=O)NC(=S)/C=C1/N(C)c2ccccc2C1(C)C,13.6%,29.1%,i,-29.3%,?,?
O=C(OCC(=O)N1CCCCCC1)c1cccnc1Cl,/,/,/,75.0%,11.0%,-8.7
CC(C)=N/N=C(/c1ccc([N+](=O)[O-])cc1)C12CN3CN(CN(C3)C1)C2,-5.7%,3.4%,-6.4%,4.1%,4.9%,-38.9
CCOCCCNC(=O)c1cc2c(=O)[nH]c3ccccc3c2s1,8.6%,-3.1%,-9.4%,34.1%,-16.0%,-9.3
CS(=O)(=O)N1CCN(c2nnc(-c3ccccc3)c3ccccc23)CC1,6.3%,/,/,-28.4%,-3.8%,14.9
COc1ccc(CCNC(=O)C2CCCN(c3nc(C)cc(C)n3)C2)cc1 (configuration not stated),-1.3%,-6.5%,-10.1%,?,-12.3%,-20.8
Cc1cc(S(=O)(=O)c2ccc([N+](=O)[O-])cn2)ccc1Br,/,-20.5%,-3.3%,8.91µM*,?,-98.1*
CC(=O)c1cccc(-c2ccnc3c2CC(C(=O)Nc2cccc(Oc4ccccc4)c2)O3)c1 (configuration not stated),/,-29.8%,?,-10.2%,/,38.3
COc1cc2c(cc1OC)C(C1c3cc4c(cc3CCN1C)OCO4)OC2=O (configuration not stated),6.2%,/,/,-2.0%,8.9%,0.6
CC(C)(CNc1ccc(C(F)(F)F)cc1[N+](=O)[O-])N1CCOCC1,3.4%,/,/,?,-29.3%,-66.4*
COc1cc(NC(=O)c2cccc(Cl)c2Cl)ccc1NC(=O)c1cc2ccccc2o1,8.1%,-10.6%,-21.1%,0.0%,/,-25.7
Cc1ccc(C(=O)N2CCN(c3ccc([N+](=O)[O-])c(NCc4cccnc4)c3)CC2)cc1,4.2%,?,-26.7%,-12.5%,12.6µM*,-36.3
CCOC(=O)c1c(C)oc2ncnc(N3CCN(c4ccc(C)cc4C)CC3)c12,7.7%,3.5%,3.9%,?,/,4.2
COCCNC(=O)c1ccc2c(c1)N(Cc1cc(C)ccc1C)C(=O)c1ccccc1S2(=O)=O,2.9%,-13.4%,i,4.5%,/,?
COc1ccc(OC)c(/C=N/N=C2\SCC(=O)N2Cc2ccco2)c1,-16.0%,-21.3%,-29.4%,-2.9%,?,-1.6
Cc1cccc(-c2cc3nc4c(c(NCc5ccco5)n3n2)CCCC4)c1,0.0%,-20.4%,-16.0%,/,7.08µM*,3.0
COc1ccc(C(c2nnnn2Cc2ccccc2)N2CCC(n3c(=O)[nH]c4ccccc43)CC2)cc1 (configuration not stated),/,-25.1%,-28.3%,-21.5%,/,-65.3*
Cc1cc(C)c(N=C2SCC(=O)N2Cc2ccco2)c(C)c1,-20.3%,-2.4%[7.34 µM],-0.7%[7.34 µM],-26.4%,-10.8%,-17.7
COc1ccc(-c2nnc(N3CCC(C)CC3)c3ccccc23)cc1,-7.4%,-11.3%,-9.0%,0.0%,-3.5%,-63.4*
Cc1ccc(S(=O)(=O)NCc2ccc(C(=O)N3CCN(c4ccc([N+](=O)[O-])cc4)CC3)cc2)cc1,2.3%,/,/,?,3.98µM*,-98.3*
O=C(/C=C/c1ccc([N+](=O)[O-])s1)N1CCN(c2ccccc2)CC1,-15.1%,/,/,-24.1%,?,-70.5*
CCN1CCN(c2nnc(-c3ccc(F)cc3)c3ccccc23)CC1,2.3%,?,-12.2%,-14.8%,2.82µM*,12.7
CCN(CC)C(=O)CSc1nc2cc3c(cc2c(=O)n1Cc1ccc(C(=O)NCCc2ccc(OC)c(OC)c2)cc1)OCO3,7.2%,-10.9%,-12.1%,1.2%,/,-83.4*
SMILES,Sm TGR block,VACV Venus inh,Vaccinia mCherry,FMDV inh,HCV inhibitor,HCMV antiviral
c1ccc(Cn2nnnc2C(c2cccs2)N2CCCCCC2)cc1 (configuration not stated),2.8%,-5.8%,i,/,-12.3%,?
CCOc1ccc(C2=C(C(=O)CC)Sc3nncn3N2C(=O)CC)cc1,-30.6%,?,?,?,/,-100.9*
CCCCCCCCCC[n+]1ccc(/C=C/c2ccc(N(C)C)cc2)c2ccccc21,/,/,i,/,/,/
COC(=O)c1cc(S(=O)(=O)NCCc2sccc2C)c[nH]1,-2.9%,/,/,66.4%,-10.7%,-34.7
COc1cccc(NC(=O)CC2C(=O)OCCN2Cc2ccccc2)c1 (configuration not stated),-35.8%,-4.6%,-1.3%,?,/,9.7
O=C(c1ccoc1)N1CCC2(CC1)Oc1ccc(Cl)cc1C(=O)C21CC(c2ccccc2)=NO1 (configuration not stated),-17.8%,-21.2%,i,-24.8%,11.2µM*,8.3
COc1ccc(CCN2C(=O)CCC2(C)c2nnnn2-c2ccc3c(c2)OCCO3)cc1OC (configuration not stated),/,0.5%,40.8%,-11.8%,/,-83.1*
CN(c1ccccc1)S(=O)(=O)c1cccc(NC(=O)c2cc(=O)c3ccccc3o2)c1,-1.0%,-3.6%,-11.9%,31.6µM*,11.2µM*,-66.2*
CCc1ccc(C(C)NC(=O)C2(C)CC2(Br)Br)cc1 (configuration not stated),-16.8%,-20.0%,-30.9%,-26.2%,-8.8%,-21.6
CC(C)NS(=O)(=O)c1ccc(OCC(=O)N2CCCC2)c(Cl)c1,1.7%,-10.2%,-4.1%,33.8%,-10.0%,-10.0
COc1ccc2c(c1)C(=NN)c1cc(OC)ccc1-2,0.9%,-19.5%,-15.6%,0.0%,?,-87.1*
Clc1nnc(N2CCCCC2)c2ccccc12,4.0%,-13.8%,i,-25.9%,-0.1%,-91.4*
Cc1cc(C)c(C(=O)CSC2=NC(N)=C(C#N)C3(CCCCC3)C2C(N)=O)cc1C (configuration not stated),-20.6%,-14.0%,-17.9%,?,/,-66.5*
O=C(/C=C/c1ccc([N+](=O)[O-])s1)N1CCCC1,28.2µM*,12.6µM*,?,-7.2%,?,-31.4
O=C(Nc1ccc(Cl)c(Cl)c1)Nc1cc(S(=O)(=O)N2CCOCC2)ccc1N1CCCC1,1.2%,?,?,-16.2%,?,-67.5*
COc1ccc(C(=O)NC(=S)Nc2ccc(S(=O)(=O)Nc3cc(OC)nc(OC)n3)cc2)cc1,14.1µM*,7.1%,2.8%,51.5%,11.2%,-12.5
CCCCN(C(=O)Nc1ccc(OCC)cc1)C1CCN(C(C)=O)CC1,3.3%,-4.5%,i,14.4%,3.4%,0.0
O=C(CSc1nnc(-c2ccccc2)n1-c1ccccc1)NCc1ccco1,-0.7%,-13.2%,-12.1%,-7.1%,6.4%,-2.1
COc1ccc(NC(=S)Nc2ccccn2)c(OC)c1,?,-23.6%,-5.4%,68.1%,11.2µM*,-7.1

# Screening data as filed in PubChem BioAssay.
